# Assay results: PubChem BioAssay (NCI)
# Compounds without any hit were thinned out: in the full panel of roughly 79,000, 15% have a hit. Unmarked numbers belong to inactive results. The source made the active and inactive calls. No stated cut-off is given here; in the data, active means growth inhibition above about 70%; inactive means the rest.
# Assay: NCI Yeast Anticancer Drug Screen. Data for the rad50EPP+ strain (AID 151);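 further: 0% = growth of vehicle-treated control cultures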
# Details: S. cerevisiae rad50 mutant strain, hits give high values
# Experimental: Growth inhibition of yeast strains with defined genetic alterations is measured as a screen for potential anti-cancer activity. Selected strains with alterations in DNA damage repair or cell cycle control were exposed to compounds and growth inhibition was measured relative to vehicle treated controls. The strain used in this assay is rad50EPP+
Compound,growth inhibition (at 1.2 µM) [%],growth inhibition (at 3.7 µM) [%],growth inhibition (at 11.0 µM),growth inhibition (at 33.0 µM),growth inhibition (at 100.0 µM)
NC1CCCCC1N.Nc1c(N=Nc2ccc(-c3ccc(N=Nc4cc(S(=O)(=O)[O-])c5ccccc5c4N)cc3)cc2)cc(S(=O)(=O)[O-])c2ccccc12.[OH3+].[OH3+].[Pt+4],-7,13,91% (active),88% (active),60%
COC(C(O)CO)C(O)C(O)C(=O)NNc1ccccc1 (stereo not given),15,29,37%,41%,68%
CC12C(=O)OC(=O)C(c3ccccc31)c1ccccc12,-11,-25,-30%,19%,9%
O=c1nc2n(Cc3ccccc3)c3ccccc3nc-2c(=O)[nH]1,7,30,74% (active),92% (active),97% (active)
CC1SC2(C(=O)Nc3ccc(Cl)cc32)N(c2ccc(Cl)cc2)C1=O (stereo not given),-2,-3,-1%,-2%,1%
CCCCN(CCCC)CCC(O)c1cc2c(Cl)cc(Cl)cc2c2cc(C(F)(F)F)ccc12 (stereo not given),8,19,80% (active),98% (active),93% (active)
O=[N+]([O-])c1ccc(N/N=C/Cc2ccccc2)c([N+](=O)[O-])c1,-2,10,24%,46%,57%
CCCC/C([O-])=C1/C(=O)N(c2ccccc2)N=C1C.CCCC/C([O-])=C1/C(=O)N(c2ccccc2)N=C1C.[Cu+2],-1,0,-1%,-2%,0%
